Measurements from PubChem BioAssay (Tox21).
Values joined by “and” are separate entries in the source; they are usually repeats but may differ in a detail not shown here. Identical values can stand only once. Results filed as inconclusive are left out. A structure can be active in one record and inactive in another. Active and inactive are the calls of the source. Unless noted, the call rests on the fitted dose curve.

How the values were obtained:
[1] = qHTS assay to identify small molecule agonists of the sonic hedgehog signaling (Shh) pathway (AID 1259368); further: series mostly up to about 92 µM; nearly all actives have a fitted effect of over 15% in size
Summary of the method: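 NIH/3T3-derived 3T3Gli1-Luc cells carrying a stably integrated Gli1 response element–firefly luciferase reporter were plated, left 4 hr at 37 C, then given compounds in DMSO for 24 hr. Luminescence was read 30 min after adding luciferase reagent.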

[2] = qHTS assay to identify small molecule antagonists of the sonic hedgehog signaling (Shh) pathway (AID 1259369); further: nearly all actives have a fitted effect of over 45% in size; further: potency means the concentration at half of the fitted maximal effect
Summary of the method: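 NIH/3T3-derived 3T3Gli1-Luc cells with stably integrated Gli1-Luc reporter were preincubated 4hr at 37 C, then given compounds in DMSO plus Shh conditioned medium and incubated 24hr. Firefly luciferase luminescence read after 30min reagent at room temperature.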

[3] = qHTS assay to identify small molecule agonists of the androgen receptor (AR) signaling pathway in the presence of an antagonist - cell viability counter screen (AID 1259379; active means well fitted curve in the direction sought with a large enough effect in the repeat runs; an effect the other way counts as inactive or inconclusive; further: nearly all actives have a fitted effect of over 25% in size; further: potency means the concentration at half of the fitted maximal effect; on activity change, negative = cytotoxicity: series mostly up to about 92 µM)
Summary of the method: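 MDA-kb2 human breast carcinoma cells (stable MMTV-luciferase, AR/GR responsive) were seeded 3,000 cells/well, pre-incubated 5 hr at 37C without CO2, then given 3.0uM nilutamide and compounds at 15 concentrations for 16 hr. Viability was read by CellTiter-Fluor fluorescence.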

[4] = qHTS assay to identify small molecule agonists of the estrogen receptor beta (ER-beta) signaling pathway - cell viability counter screen (AID 1259380; active means well fitted curve in the direction sought with a large enough effect in the repeat runs; an effect the other way counts as inactive or inconclusive; further: nearly all actives have a fitted effect of over 30% in size; further: potency means the concentration at half of the fitted maximal effect)
Summary of the method: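 ER-beta-UAS-bla HEK293T cells in medium with 2% charcoal-stripped FBS were preincubated 6 hr at 37C, dosed with compound in DMSO for 16 hr, then after the bla read, CellTiter-Glo was added for 30 min at room temperature; luminescence recorded.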

[5] = qHTS assay to identify small molecule antagonists of the estrogen receptor beta (ER-beta) signaling pathway - cell viability counter screen (AID 1259382; active means well fitted curve in the direction sought with a large enough effect in the repeat runs; an effect the other way counts as inactive or inconclusive; further: nearly all actives have a fitted effect of over 55% in size; further: potency means the concentration at half of the fitted maximal effect; on activity change, negative = cytotoxicity: series mostly up to about 92 µM)
Summary of the method: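 ER-beta-UAS-bla HEK293T cells (2,000/well, 2% charcoal-stripped FBS) were pre-incubated 6 hr at 37C, then given compound plus 1nM final 17-beta-estradiol for 16 hr. Viability was read in the same wells by CellTiter-Glo luminescence after 30 min at room temperature.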

[6] = qHTS assay to identify small molecule agonists or antagonists of the thyroid stimulating hormone receptor (TSHR) signaling pathway - wild type cell line counter screen (AID 1259384)
Summary of the method: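 Wild-type Hek293 cells, 800/well, 18 h at 37C, then compound with Ro20-1724 for 30 min RT. cAMP by HTRF (cAMP-d2/anti-cAMP cryptate), 1 h RT, fluorescence read. 15 concentrations, triplicates.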

[7] = biological target: Estrogen receptor (Homo sapiens) (UniProt P03372); experiment: qHTS assay to identify small molecule agonists of the estrogen receptor alpha (ER-alpha) signaling pathway in the presence of an antagonist (AID 1259383); further: nearly all actives have a fitted effect of over 15% in size; further: potency means the concentration at half of the fitted maximal effect; on activation: top concentration of the series differs between compounds
Summary of the method: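 VM7Luc4E2 cells (endogenous full-length ER-alpha, 4×ERE-luciferase) were precultured 5 days in phenol red-free medium with 10% charcoal-stripped FBS, given 10.0nM ICI-182,780 (final), then treated with compounds at 15 concentrations for 22hr at 37C; luminescence read with ONE-Glo.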

[8] = biological target: Androgen receptor (Homo sapiens) (UniProt P10275); experiment: qHTS assay to identify small molecule agonists of the androgen receptor (AR) signaling pathway in the presence of an antagonist (AID 1259381); further: nearly all actives have a fitted effect of over 15% in size
Summary of the method: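 MDA-kb2 human breast carcinoma cells carrying an MMTV-luciferase reporter (AR- and GR-responsive) were treated with compounds at 15 concentrations plus 3.0uM final nilutamide for 16hr at 37C without CO2; luminescence was read after ONE-Glo addition.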

[9] = biological target: Estrogen receptor beta (Homo sapiens) (UniProt Q92731); experiment: qHTS assay to identify small molecule agonists of the estrogen receptor beta (ER-beta) signaling pathway (AID 1259377; active means well fitted activation curve with a large enough effect in the signal ratio in the repeat runs, not every such curve was filed as active; the % refers to the signal ratio; further: potency means the concentration at half of the fitted maximal effect)
Summary of the method: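 Ratiometric beta-lactamase FRET read-out came after 2 h substrate loading at room temperature. It followed 16 h compound treatment at 37C of GripTite HEK293T cells carrying a UAS-bla reporter, plated in 2% charcoal-stripped FBS medium.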

[10] = biological target: Estrogen receptor beta (Homo sapiens) (UniProt Q92731); experiment: qHTS assay to identify small molecule antagonists of the estrogen receptor beta (ER-beta) signaling pathway (AID 1259378; active means well fitted inhibition curve with a large enough effect in the signal ratio in the repeat runs, not every such curve was filed as active; the % refers to the signal ratio)
Summary of the method: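 ER-beta-UAS-bla HEK293T cells in 2% charcoal-stripped FBS medium treated with compound plus 1nM final 17-beta-estradiol for 16 hr at 37C. Beta-lactamase reporter read by FRET substrate fluorescence after 2 hours at room temperature.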
On the % scale 0 is the no-effect control and ±100 the full control effect.

Androgen receptor (Homo sapiens), sequence (P10275 whole entry, looked up): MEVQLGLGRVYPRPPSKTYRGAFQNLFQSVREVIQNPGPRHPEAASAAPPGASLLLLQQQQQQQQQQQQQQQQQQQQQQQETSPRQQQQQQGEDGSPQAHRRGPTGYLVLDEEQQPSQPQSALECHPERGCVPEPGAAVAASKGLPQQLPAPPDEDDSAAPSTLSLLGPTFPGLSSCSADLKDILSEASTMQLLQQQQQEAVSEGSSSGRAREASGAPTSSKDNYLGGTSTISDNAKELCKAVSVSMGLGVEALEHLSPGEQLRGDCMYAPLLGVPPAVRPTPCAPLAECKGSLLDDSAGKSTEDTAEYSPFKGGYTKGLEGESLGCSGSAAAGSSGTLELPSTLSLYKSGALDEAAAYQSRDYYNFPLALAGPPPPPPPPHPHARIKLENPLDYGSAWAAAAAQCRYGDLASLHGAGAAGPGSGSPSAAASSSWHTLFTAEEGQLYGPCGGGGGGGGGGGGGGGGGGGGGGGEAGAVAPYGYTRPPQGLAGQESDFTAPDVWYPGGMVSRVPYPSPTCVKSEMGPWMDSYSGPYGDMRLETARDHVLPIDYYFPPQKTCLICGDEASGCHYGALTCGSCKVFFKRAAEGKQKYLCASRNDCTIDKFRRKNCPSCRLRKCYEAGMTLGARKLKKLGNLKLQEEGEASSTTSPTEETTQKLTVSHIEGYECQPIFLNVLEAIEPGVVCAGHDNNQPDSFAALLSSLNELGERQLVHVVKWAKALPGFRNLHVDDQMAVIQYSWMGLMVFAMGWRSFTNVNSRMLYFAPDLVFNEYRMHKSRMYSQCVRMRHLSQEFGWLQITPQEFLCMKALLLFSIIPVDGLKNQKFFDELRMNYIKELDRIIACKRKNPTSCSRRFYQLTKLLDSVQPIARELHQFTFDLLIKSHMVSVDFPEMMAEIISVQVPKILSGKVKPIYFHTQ
Estrogen receptor (Homo sapiens), sequence (P03372 whole entry, looked up): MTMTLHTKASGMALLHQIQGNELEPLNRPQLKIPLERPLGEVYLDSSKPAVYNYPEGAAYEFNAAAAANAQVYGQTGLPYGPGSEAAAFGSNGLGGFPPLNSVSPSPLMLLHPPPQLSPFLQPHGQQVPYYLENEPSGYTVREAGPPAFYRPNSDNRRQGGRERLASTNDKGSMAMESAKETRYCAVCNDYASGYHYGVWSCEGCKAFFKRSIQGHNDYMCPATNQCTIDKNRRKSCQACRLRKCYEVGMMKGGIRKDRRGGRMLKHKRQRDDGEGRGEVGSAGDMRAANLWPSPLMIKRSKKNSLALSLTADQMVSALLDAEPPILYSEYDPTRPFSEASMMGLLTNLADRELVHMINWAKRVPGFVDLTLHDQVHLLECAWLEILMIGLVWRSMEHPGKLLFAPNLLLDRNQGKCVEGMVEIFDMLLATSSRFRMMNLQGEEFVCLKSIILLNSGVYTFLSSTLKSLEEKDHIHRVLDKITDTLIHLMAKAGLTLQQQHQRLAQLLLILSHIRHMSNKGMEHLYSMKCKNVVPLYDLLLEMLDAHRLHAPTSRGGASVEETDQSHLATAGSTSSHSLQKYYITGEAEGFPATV
Estrogen receptor beta (Homo sapiens), sequence (Q92731 whole entry, looked up): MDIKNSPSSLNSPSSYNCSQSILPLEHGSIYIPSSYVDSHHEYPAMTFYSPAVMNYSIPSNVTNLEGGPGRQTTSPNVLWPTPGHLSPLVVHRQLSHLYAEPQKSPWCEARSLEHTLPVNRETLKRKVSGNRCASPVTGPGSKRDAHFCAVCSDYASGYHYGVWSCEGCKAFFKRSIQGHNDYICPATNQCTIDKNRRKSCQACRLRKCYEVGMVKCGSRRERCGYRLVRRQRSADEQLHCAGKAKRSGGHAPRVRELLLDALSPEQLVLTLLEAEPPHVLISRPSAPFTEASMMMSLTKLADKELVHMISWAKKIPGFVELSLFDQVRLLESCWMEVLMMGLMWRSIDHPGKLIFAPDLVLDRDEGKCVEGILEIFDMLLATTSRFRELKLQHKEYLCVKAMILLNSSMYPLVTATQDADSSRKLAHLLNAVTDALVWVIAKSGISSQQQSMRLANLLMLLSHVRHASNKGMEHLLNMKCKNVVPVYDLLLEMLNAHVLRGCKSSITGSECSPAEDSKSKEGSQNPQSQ

CCN1CCCC1CNC(=O)C(O)(c1ccccc1)c1ccccc1 (stereo unspecified)
inactive: outcome [1] | Potency [2] | Potency [3] | Potency [4] | Potency [5] | outcome [6]

O=C(Cl)c1ccccc1
inactive: outcome [1] | Potency [2] | Potency [3] | Potency [4] | Potency [5] | Potency [7] | outcome [6]

CCCC[N+](=O)[O-]
inactive: outcome [1] | Potency [2] | Potency [3] | Potency [4] | Potency [5] | Potency [7] | outcome [6]

COC(=O)[C@@H](N)CCCN/C(N)=N/[N+](=O)[O-]
inactive: outcome [1] | Potency [2] | Potency [3] | Potency [4] | Potency [5] | outcome [6]

CN1C(=O)COc2c(C(=O)NC3CN4CCC3CC4)cc(Cl)cc21 (stereo unspecified)
inactive: outcome [1] | Potency [2] | Potency [3] | Potency [4] | Potency [5] | Potency [7] | outcome [6]

CCCCS(=O)(=O)Cl
inactive: outcome [1] | Potency [2] | Potency [3] | Potency [4] | Potency [5] | outcome [6]

CCOC(=O)COc1ccc(Cl)cc1Cl
inactive: outcome [1] | Potency [2] | Potency [3] | Potency [4] | Potency [5] | outcome [6]

CCCOc1nn(C(=O)NS(=O)(=O)c2ccccc2C(=O)OC)c(=O)n1C
inactive: outcome [1] | Potency [2] | Potency [3] | Potency [4] | Potency [8] | Potency [5] | outcome [6]

N#CC(Br)(Br)C(N)=O
inactive: outcome [1] | Potency [2] | Potency [3] | Potency [4] | Potency [5] | outcome [6]

CNC(=O)Oc1ccccc1C(C)C
inactive: outcome [1] | Potency [2] | Potency [3] | Potency [4] | Potency [8] | Potency [5] | Potency [7] | outcome [6]

O=c1[nH]c2ccccc2n1C1CCNCC1
inactive: outcome [1] | Potency [2] | Potency [3] | Potency [4] | Potency [8] | Potency [5] | Potency [7] | outcome [6]

C(COCC1CO1)OCC1CO1 (stereo unspecified)
active: Potency [2] 34.4 µM
inactive: outcome [1] | Potency [3] | Potency [4] | Potency [5] | Potency [7] | outcome [6]

CC(C)C(C)(N)C#N (stereo unspecified)
inactive: outcome [1] | Potency [2] | Potency [3] | Potency [4] | Potency [5]

CCCCCCC(=O)CCCCCC/C=C/C[C@@H](O)[C@H](O)[C@@](N)(CO)C(=O)O
inactive: activity change [1] -0.137% [at 18.9 µM] | activity change, negative = inhibition [2] 34.1% [at 19 µM] | activity change, negative = cytotoxicity [3] 2.63% [at 19 µM] | activity change, negative = cytotoxicity [4] -0.265% [at 19 µM] | activity change, negative = cytotoxicity [5] 5.36% [at 19 µM] | activation [7] -1.01% [at 19 µM] | cAMP activity change [6] 0.106% [at 18.9 µM]

CCOP(=O)(CN(CCO)CCO)OCC
inactive: outcome [1] | Potency [2] | Potency [3] | Potency [4] | Potency [5] | Potency [7] | outcome [6]

CCN(CC)CCOC(=O)C(O)(c1ccccc1)c1ccccc1
inactive: outcome [1] | Potency [2] | Potency [3] | Potency [4] | Potency [5] | Potency [7] | outcome [6]

ClCC1CO1 (stereo unspecified)
inactive: outcome [1] | Potency [2] | Potency [3] | Potency [4] | Potency [5] | Potency [7] | outcome [6]

CC1=C2[C@H]3OC(=O)[C@@H](C)[C@@H]3CC[C@@]2(C)C=CC1=O
inactive: outcome [1] | Potency [2] | Potency [3] | Potency [4] | Potency [5]

O=C(O)C(Br)(Br)Br
inactive: outcome [1] | Potency [2] | Potency [3] | Potency [4] | Potency [5] | Potency [7] | outcome [6]

CCCCCCCC(=O)Cl
inactive: outcome [1] | Potency [2] | Potency [3] | Potency [4] | Potency [5] | Potency [7] | outcome [6]

Nc1c(Cl)c(F)nc(OCC(=O)O)c1Cl
inactive: outcome [1] | Potency [9] | outcome [10] | Potency [3] | Potency [4] | Potency [8] | Potency [5] | Potency [7] | outcome [6]

NC(=O)OCCCc1ccccc1
inactive: outcome [1] | Potency [9] | outcome [10] | Potency [3] | Potency [4] | Potency [5] | Potency [7] | outcome [6]

Cn1c(N)nc2c3cccnc3ccc21
inactive: outcome [1] | Potency [9] | outcome [10] | Potency [3] | Potency [4] | Potency [5] | Potency [7]

COC[C@@H](NC(C)=O)C(=O)NCc1ccccc1
inactive: outcome [1] | Potency [9] | outcome [10] | Potency [3] | Potency [4] | Potency [8] | Potency [5] | outcome [6]

CCC(C)(C#N)N=NC(C)(C#N)CC (stereo unspecified)
inactive: outcome [1] | Potency [9] | outcome [10] | Potency [3] | Potency [4] | Potency [8] | Potency [5] | Potency [7] | outcome [6]

O=C(Cl)CCl
inactive: outcome [1] | Potency [9] | outcome [10] | Potency [3] | Potency [4] | Potency [5] | Potency [7] | outcome [6]

COC(=O)c1ccc(CBr)cc1
active: Potency [7] 12.3 µM
inactive: outcome [1] | Potency [9] | outcome [10] | Potency [3] | Potency [4] | Potency [8] | Potency [5] | outcome [6]

COC(=O)c1ccccc1CS(=O)(=O)NC(=O)Nc1nc(OC)cc(OC)n1
inactive: outcome [1] | Potency [9] | outcome [10] | Potency [3] | Potency [4] | Potency [5] | Potency [7] | outcome [6]

CCOC1Oc2ccc(OS(C)(=O)=O)cc2C1(C)C (stereo unspecified)
inactive: outcome [1] | Potency [9] | outcome [10] | Potency [4] | Potency [8] | Potency [5] | Potency [7] | outcome [6]
active: Potency [3] 68 µM

C=CCc1cc(OC)c2c(c1)OCO2
inactive: outcome [1] | Potency [9] | outcome [10] | Potency [3] | Potency [4] | Potency [5] | outcome [6]

C=CCN1CC[C@]23CCCC[C@H]2[C@H]1Cc1ccc(O)cc13
inactive: outcome [1] | Potency [2] | Potency [3] | Potency [4] | Potency [5] | outcome [6]

CNC(=O)NC(O)C(Cl)(Cl)Cl (stereo unspecified)
inactive: outcome [1] | Potency [9] | outcome [10] | Potency [3] | Potency [4] | Potency [8] | Potency [5] | Potency [7] | outcome [6]

ClCCN1CCCC1
inactive: outcome [1] | Potency [9] | outcome [10] | Potency [3] | Potency [4] | Potency [5] | Potency [7] | outcome [6]

C=C1C[C@@H]2[C@H](CC[C@]3(C)C(=O)CC[C@@H]23)[C@@]2(C)C=CC(=O)C=C12
inactive: outcome [1] | Potency [9] | outcome [10] | Potency [3] | Potency [4] | Potency [5] | Potency [7] | outcome [6]

NNC(N)=O
inactive: outcome [1] | Potency [9] | outcome [10] | Potency [3] | Potency [4] | Potency [5] | Potency [7] | outcome [6]

O=C1C2CC=CCC2C(=O)N1SC(Cl)(Cl)Cl (stereo unspecified)
inactive: outcome [1] | outcome [10] | outcome [6]
active: Potency [9] 8.6 µM | Potency [3] 30.1 µM
inactive and 30.1 µM (active): Potency [4] | Potency [5]
2.42 µM (active) and inactive: Potency [7]

CCOP(=S)(OCC)Oc1ccc(Cl)cc1Cl
inactive: outcome [1] | Potency [9] | outcome [10] | Potency [3] | Potency [4] | Potency [5] | Potency [7] | outcome [6]

CN(C)C(=O)Oc1cc(OC(=O)N(C)C)cc(C(O)CNC(C)(C)C)c1 (stereo unspecified)
inactive: outcome [1] | Potency [9] | outcome [10] | Potency [3] | Potency [4] | Potency [8] | Potency [5] | Potency [7] | outcome [6]

NNCc1ccccc1
inactive: outcome [1] | Potency [2] | Potency [3] | Potency [5] | outcome [6]

CC(C)(N)Cc1ccc(Cl)cc1
inactive: outcome [1] | Potency [2] | Potency [3] | Potency [4] | Potency [7] | outcome [6]

CCCC(C)(COC(N)=O)COC(N)=O
inactive: outcome [1] | Potency [9] | outcome [10] | Potency [3] | Potency [4] | Potency [5] | outcome [6]

Clc1cc2c(cc1Cl)Oc1cc(Cl)c(Cl)cc1O2
inactive: activity change [1] 0.117% [at 0.349 µM] | activation [9] -4.72% [at 0.348 µM] | activity, negative = inhibition [10] 4.24% [at 0.349 µM] | activity change, negative = cytotoxicity [3] 1.17% [at 0.35 µM] | activity change, negative = cytotoxicity [4] 2.45% [at 0.349 µM] | activation [8] 3.07% [at 0.349 µM] | activity change, negative = cytotoxicity [5] -1.8% [at 0.349 µM] | activation [7] -1.56% [at 0.349 µM] | cAMP activity change [6] 1.16% [at 0.349 µM]
